# JMJD2A Tudor = inhibitors of human JMJD2A Tudor domain; O75164; AlphaScreen JMJD2A-Tudor / H3K4me3 peptide binding; Potency, µM (series often up to 114 µM), for inactives: top-dose activity change, negative = inhibition, usual class: inhibitors; hit rate 4.4% among 390,000; AID 504339; further: potency means the concentration at half of the fitted maximal effect; on the % scale 0 is the no-effect control and ±100 the full control effect; nearly all actives have a fitted effect of over 50% in size
# Target sequence (O75164 whole entry, looked up, the tested form may be a part): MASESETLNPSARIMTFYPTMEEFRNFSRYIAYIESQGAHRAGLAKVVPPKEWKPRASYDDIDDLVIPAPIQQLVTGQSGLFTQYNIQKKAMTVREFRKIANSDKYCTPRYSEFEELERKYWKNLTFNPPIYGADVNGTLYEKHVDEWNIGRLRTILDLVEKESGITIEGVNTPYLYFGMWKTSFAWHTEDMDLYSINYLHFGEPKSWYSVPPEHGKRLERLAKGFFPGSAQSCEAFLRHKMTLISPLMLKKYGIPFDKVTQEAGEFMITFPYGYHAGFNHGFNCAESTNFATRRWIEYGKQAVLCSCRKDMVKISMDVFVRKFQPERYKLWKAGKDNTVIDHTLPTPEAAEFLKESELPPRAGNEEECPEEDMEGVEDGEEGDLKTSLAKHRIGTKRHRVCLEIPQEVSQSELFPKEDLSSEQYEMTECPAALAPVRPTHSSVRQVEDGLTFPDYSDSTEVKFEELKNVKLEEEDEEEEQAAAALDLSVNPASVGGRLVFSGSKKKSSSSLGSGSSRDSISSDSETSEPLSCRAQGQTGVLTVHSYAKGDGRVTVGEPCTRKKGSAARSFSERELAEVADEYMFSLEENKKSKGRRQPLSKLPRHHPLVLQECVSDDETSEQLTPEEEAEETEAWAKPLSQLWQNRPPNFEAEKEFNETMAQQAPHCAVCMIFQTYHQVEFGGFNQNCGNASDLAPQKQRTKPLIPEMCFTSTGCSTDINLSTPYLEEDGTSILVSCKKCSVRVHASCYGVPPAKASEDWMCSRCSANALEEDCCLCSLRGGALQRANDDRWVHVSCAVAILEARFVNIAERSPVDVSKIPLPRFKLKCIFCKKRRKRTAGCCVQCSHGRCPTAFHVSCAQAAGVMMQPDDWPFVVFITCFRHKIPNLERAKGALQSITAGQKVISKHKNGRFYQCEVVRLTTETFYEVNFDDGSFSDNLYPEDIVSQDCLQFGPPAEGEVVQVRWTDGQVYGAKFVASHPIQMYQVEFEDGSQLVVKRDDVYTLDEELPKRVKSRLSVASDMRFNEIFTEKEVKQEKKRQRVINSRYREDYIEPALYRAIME
# HP1b chromo inh = inhibitors of HP1-beta chromodomain binding to methylated histone tails | P83916 | AlphaScreen HP1-beta / biotin-H3K9me3 peptide binding | Potency, µM (top dose mostly 114 µM), without a hit: at the highest dose activity change, negative = inhibition, actives largely listed as inhibitors | hit rate 0.56% among 390,000; further: potency means the concentration at half of the fitted maximal effect; nearly all actives have a fitted effect of over 70% in size
#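 Compound inhibition of the preformed complex between 50 nM HP1-beta and 50 nM biotinylated H3K9me3 peptide was read by AlphaScreen. Buffer was PBS pH 7.4 with 0.01% Tween-20. Incubations ran 30 min at room temperature, with 10 ug/mL donor/acceptor beads.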
# PI5P4Ka inh = inhibitors of human PI5P4K alpha; P48426; PI5P4Kalpha enzyme, ADP-Glo luminescence, 60 min; active compounds read low; max response, %; hit rate 1.2% among 330,000; active means max response of -50% or lower; inconclusive means between -30% and -50%; inactive means -30% or higher; further: value at the top dose of about 77 µM; on the % scale 0 is the no-effect control and ±100 the full control effect
#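 qHTS, 1536-well: enzyme/substrate mix, compound by pin tool, 5 microM ATP final; RT 60 min; ADP-Glo reagents 1 (45 min) then 2 (30 min); luminescence.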
# KDM4E inh = blocks human JMJD2E demethylase activity | AID 2147 | B2RXH2 | hit rate 1.6% among 230,000 | Potency, µM (series often up to 57.1 µM), for inactives: at the highest dose activity change, negative = inhibition, usual class: inhibitors | JMJD2E catalytic domain, FDH-coupled NADH fluorescence (FDH is formaldehyde dehydrogenase); active means well fitted inhibition curve with a large enough effect, not every such curve was filed as active; inconclusive means small, poorly fitted or top-dose-only effect, or another doubt; inactive means no such curve, though single readings can be large or run the other way;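 further: potency means the concentration at half of the fitted maximal effect; 0% = wells with enzyme and -100% = buffer wells without enzyme; nearly all actives have a fitted effect of over 50% in size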
# BAZ2B inh = blocks human BAZ2B; Q9UIF8; hit rate 4.4% among 360,000; AlphaScreen BAZ2B-H3K14Ac peptide displacement; Potency, µM (series often up to 114 µM), without a hit: at the highest dose activity change, negative = inhibition, hits mostly inhibitors; further: potency means the concentration at half of the fitted maximal effect; on the % scale 0 is the no-effect control and ±100 the full control effect; nearly all actives have a fitted effect of over 60% in size
#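 Inhibition is scored as reduced AlphaScreen emission. The BAZ2B/b-H3(5-23)K14Ac complex (50 nM each) in PBS pH 7.4, 0.01% Tween-20 meets compound (up to 110 uM) for 30 min at RT before bead addition.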
# L3MBTL1 block = blocks human L3MBTL1; Q9Y468; AlphaScreen L3MBTL1–H3K9me1 peptide binding; Potency, µM (top dose mostly 57.1 µM), inactives show at the top dose activity, negative = inhibition, hits mostly inhibitors; hit rate 0.66% among 230,000; further: potency means the concentration at half of the fitted maximal effect; on the % scale 0 is the no-effect control and ±100 the full control effect; nearly all actives have a fitted effect of over 60% in size
#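 AlphaScreen assay: L3MBTL1 (50 nM final) was preincubated 30 min at room temperature with biotinylated H3(1-15)K9me1 peptide (75 nM final), then 30 min with library compounds; streptavidin donor and nickel chelate acceptor beads (10 ug/mL final) added, 30 min dark.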
# * hit, by the source's call; ? = inconclusive; nt = no result shown; [ ] = remark or other dose. This is a sample that favours compounds with a hit; in the whole collection about 5.7% have one here. Unless noted, the call rests on the fitted dose curve; in most records, active means well fitted inhibition curve with a large enough effect; inconclusive means small, poorly fitted or top-dose-only effect; inactive means no such curve, though single readings can be large or run the other way.
SMILES,JMJD2A Tudor,HP1b chromo inh,PI5P4Ka inh,KDM4E inh,BAZ2B inh,L3MBTL1 block
Cc1ccc(NS(=O)(=O)c2cc([N+](=O)[O-])ccc2NNC(=S)Nc2cc(C)ccc2C)c(C)c1,40µM*,?,-20,-5%,32µM*,?
CC(Nc1ccccc1)c1ccncc1 (stereo unspecified),-6%,64%,8,-5%,-22%,2%
O=C(NC(NC(=S)Nc1ccccc1C(=O)O)C(Cl)(Cl)Cl)c1ccccc1 (stereo unspecified),50µM*,?,-58*,?,?,-16%
N#Cc1c(N)nc2c3c(sc(=N)c2c1N)NC(=O)CC3c1c(F)cccc1Cl (stereo unspecified),-27%,-4%,-67*,?,?,-8%
N#Cc1c(-c2ccc(Cl)cc2)no[n+]1[O-],-26%,nt,nt,nt,nt,nt
O=C(OCC#CCSc1nnc(-c2cccc3ccccc23)o1)c1ccc(Cl)c(C(F)(F)F)c1,22%,nt,nt,nt,nt,nt
Cc1oc(-c2cccc(Cl)c2)nc1CSc1nc2ncccc2[nH]1,-17%,16%,nt,nt,-2%,nt
Cc1ccc(C(=O)C2CCN(CC(=O)Nc3ccc(N(C)C)cc3)CC2)cc1,45µM*,-47%,nt,0%,-79%,-25%
COc1ccc(N=c2scc(-c3ccc(S(=O)(=O)N4CCOCC4)cc3)n2CCCO)cc1,nt,nt,nt,-4%,50µM*,-5%
O=S(=O)(NCC(c1ccc2c(c1)OCO2)N1CCN(c2ccccc2)CC1)c1ccccc1 (stereo unspecified),?,-8%,2,nt,-35%,-11%
CCOC(=O)CSc1nc2sc3c(c2c(=O)n1-c1ccc(OC)cc1)CC(C(C)C)OC3 (stereo unspecified),1%,30%,nt,nt,-1%,nt
CC(C)=N/N=c1\scc(C)n1Cc1ccco1,-30%,-6%,7,-1%,-39%,-15%
CCc1cc2c(=O)[nH]c(-c3ccccn3)nc2s1,25µM*,36%,-8,-1%,28µM*,?
COCCCNC(=S)Nc1cc2oc3ccccc3c2cc1OC,-23%,35%,7,nt,?,nt
NSc1nc(N)c2nc(-c3ccccc3)c(-c3ccccc3)nc2n1,-31%,2%,-53*,?,-24%,-21%
CCCc1cnc2c(c1SCc1ccc(C(F)(F)F)cc1)c(=O)n(C)c(=O)n2C,-6%,50%,nt,nt,6%,nt
CCOc1ccc(OCCOCCn2ccnc2)cc1,8.9µM*,?,-4,-9%,79µM*,nt
COc1ccc2nc3oc(C(=O)N4CCN(c5cc(C)ccc5C)CC4)cc3cc2c1,-8%,17%,nt,nt,nt,nt
CCOc1ccc(CCNC(=O)c2cnc3c(-c4ccc(F)cc4)c(C)nn3c2C)cc1,-8%,22%,nt,nt,-12%,nt
S=c1[nH]nc(Cc2ccccc2)n1-c1ccccc1,4µM*,23%,-10,3%,3%,2%
CC1=C(C(=O)Nc2ccccc2Br)C2(CCC(C)CC2)OC1=O (stereo unspecified),-7%,17%,nt,nt,-2%,nt
Cc1cccc(OCCn2cnc(Cl)c2Cl)c1,-19%,-19%,8,8%,28µM*,-38%
CCc1ccc(CNC(=O)c2cc3c(s2)-c2ccccc2OC3)cc1,-25%,28%,nt,nt,-17%,nt
CCn1c(/C=C/c2c[nH]c3ccccc23)nc2ccccc2c1=O,56µM*,-3%,1,?,-5%,7%
O=C(O)c1ccccc1-c1c2cc(I)c(=O)c(I)c-2oc2c(I)c(O)c(I)cc12,18µM*,?,-99*,nt,nt,nt
SMILES,JMJD2A Tudor,HP1b chromo inh,PI5P4Ka inh,KDM4E inh,BAZ2B inh,L3MBTL1 block
Cc1[nH]c2ccccc2c1N=Nc1c(C)n(C)n(-c2ccccc2)c1=O,-34%,11%,-9,-12%,?,10%
COc1ccc(NCC(O)Cn2c(C)c(C)c3ccccc32)cc1 (stereo unspecified),?,40µM*,-2,-2%,40µM*,?
Oc1cccc(C(Nc2ccccn2)c2ccc3cccnc3c2O)c1Cl (stereo unspecified),22µM*,-9%,nt,nt,22µM*,nt
CCN1/C(=C2\OC(=S)N(C)C2=O)C=Cc2ccccc21,-12%,15%,-2,-1%,nt,nt
OCCNCCSc1nc(C2CCCCC2)n(-c2ccccc2Cl)n1,0.89µM*,-11%,-3,?,?,2%
Cc1cccc(N(Cc2cc(=O)[nH]c3ccccc23)C(=O)CCl)c1,56µM*,-3%,-16,nt,-17%,nt
COc1ccc(/C=C/C(=O)c2cc(Br)ccc2O)cc1OC,-19%,38%,-4,-17%,?,-21%
CC(C)c1nn2c(=O)cc(COC(=O)C3CCCCC3)nc2s1,-9%,28%,nt,nt,-3%,nt
COc1ccc(-c2[nH]c3ccccc3c2SCCNC(=O)c2cc(OC)c(OC)c(OC)c2)cc1,?,13%,nt,nt,?,nt
CCc1cnc2c(c1SCc1cc(OC)cc(OC)c1)c(=O)n(C)c(=O)n2C,-10%,37%,nt,nt,2%,nt
COc1ccccc1Nc1nc(-c2c(C)nc3ncccn23)cs1,-31%,?,0,16µM*,?,-13%
CCCCC(=O)NC(=S)Nc1nnn(CCC)n1,3.5µM*,-2%,-2,-1%,71µM*,14%
COC(=O)c1ccc(NS(=O)(=O)c2ccc3[nH]c4c(c3c2)CCCC4)cc1,?,-21%,nt,nt,71µM*,nt
O=P(O)(O)CP(=O)(O)O,nt,nt,nt,0.35µM*,50µM*,-10%
COc1ccc(/C=N/NC(=O)COc2ccc3ccccc3c2)c(C(=O)O)c1OC,50µM*,20%,-18,-19%,-11%,2%
Cc1c(Cl)cccc1NS(=O)(=O)c1ccccc1,-5%,3%,2,nt,nt,nt
C=CCn1c(-c2cccn(Cc3cccc(Cl)c3)c2=O)n[nH]c1=S,20µM*,8%,nt,?,-3%,-4%
O=C1CC(c2ccccc2)Cc2[nH]c(=O)c(-c3nc(-c4cccc(Cl)c4)cs3)cc21 (stereo unspecified),17%,50%,nt,nt,12%,nt
Cc1cc(=O)[nH]c(N/N=C/c2ccc(N(C)C)cc2)n1,25µM*,-8%,3,-11%,-19%,-14%
CCOC(=O)c1cnc(NCc2ccc(OC)cc2OC)c2ccccc12,29%,62%[57 µM],nt,nt,56%,nt
